Data: the supplement of paper PMC6555819

Legend:
Assay in all cases: PBM binding z-score (relative to random genomic background probes); higher = stronger binding; sequences stand for … in GC…GCGATTGACAGCGTAGAATGAAGG
[1] = test system: FXR:RXRa (NR concentration 270 nM, RXRa partner concentration 90 nM)
In short: (§1)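 Scanned fluorescence from custom Agilent 4×180K protein-binding microarrays was regression-normalized. Binding z-scores use random background probes as reference. Ligand-free nuclear receptor dimers were incubated on the arrays for 1 h and detected with antibodies against each partner (one per run).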

[2] = test system: LXRa:RXRa (NR concentration 270 nM, RXRa partner concentration 90 nM)
In short: as §1

[3] = test system: LXRa homodimer (NR concentration 270 nM)
In short: as §1

[4] = test system: LXRb:RXRa (NR concentration 270 nM, RXRa partner concentration 90 nM)
In short: as §1

[5] = test system: LXRb homodimer (NR concentration 270 nM)
In short: as §1

[6] = test system: PPARa:RXRa (NR concentration 270 nM, RXRa partner concentration 90 nM)
In short: as §1

[7] = test system: PPARg:RXRa (NR concentration 180 nM, RXRa partner concentration 90 nM)
In short: as §1

[8] = test system: PPARg:RXRa 270nM:90nM, anti-RXR (NR concentration 270 nM, RXRa partner concentration 90 nM)
In short: as §1

[9] = test system: PPARg:RXRa 30nM:10nM, anti-RXR (NR concentration 30 nM, RXRa partner concentration 10 nM)
In short: as §1

[10] = test system: PPARg:RXRa 90nM:30nM, anti-RXR (NR concentration 90 nM, RXRa partner concentration 30 nM)
In short: as §1

Sequence: CCTCGAAGGACAACAGGAGGTCAGAGCTGCCAGA
- PBM binding z-score [1]: 0.962
- PBM binding z-score [2]: 1.97
- PBM binding z-score [3]: 1.73
- PBM binding z-score [4]: 1.5
- PBM binding z-score [5]: -0.405
- PBM binding z-score [6]: 2.05
- PBM binding z-score [7]: 0.581
- PBM binding z-score [8]: 0.229
- PBM binding z-score [9]: -0.343
- PBM binding z-score [10]: -0.119

Sequence: ATCTCTAGGTAAAAGTTCAGTGAGTCCCGAGGAT
- PBM binding z-score [1]: 0.932
- PBM binding z-score [2]: 1.64
- PBM binding z-score [3]: 1.36
- PBM binding z-score [4]: 1.11
- PBM binding z-score [5]: 0.656
- PBM binding z-score [6]: 4.26
- PBM binding z-score [7]: 7.9
- PBM binding z-score [8]: 7.98
- PBM binding z-score [9]: 7.48
- PBM binding z-score [10]: 9.16

Sequence: TAGCTTAGGTCATGCGGGCCAGTATAGTGTCGGC
- PBM binding z-score [1]: 4.63
- PBM binding z-score [2]: 3.38
- PBM binding z-score [3]: 0.514
- PBM binding z-score [4]: 1.93
- PBM binding z-score [5]: 0.519
- PBM binding z-score [6]: 3.57
- PBM binding z-score [7]: 1.32
- PBM binding z-score [8]: 1.95
- PBM binding z-score [9]: 0.0747
- PBM binding z-score [10]: 0.973

Sequence: AGAATGAGGTTACCAAAGATCAGCGAAACGCTTG
- PBM binding z-score [1]: 1.92
- PBM binding z-score [2]: 6.09
- PBM binding z-score [3]: -0.342
- PBM binding z-score [4]: 3.38
- PBM binding z-score [5]: -0.405
- PBM binding z-score [6]: 3.24
- PBM binding z-score [7]: 2.63
- PBM binding z-score [8]: 2.59
- PBM binding z-score [9]: 0.865
- PBM binding z-score [10]: 1.64

Sequence: ATCGAAAGGTAGAGGTGAGTATAGAGAAAGGGAA
- PBM binding z-score [1]: 0.781
- PBM binding z-score [2]: 0.589
- PBM binding z-score [3]: 0.209
- PBM binding z-score [4]: 0.313
- PBM binding z-score [5]: 0.482
- PBM binding z-score [6]: 0.942
- PBM binding z-score [7]: 1
- PBM binding z-score [8]: 0.958
- PBM binding z-score [9]: 0.813
- PBM binding z-score [10]: 0.82

Sequence: GCTAGTTGGTCAGTAAAAGGTCAGACACCGGTCG
- PBM binding z-score [1]: 1.99
- PBM binding z-score [2]: 3.15
- PBM binding z-score [3]: 2.83
- PBM binding z-score [4]: 2.74
- PBM binding z-score [5]: 0.106
- PBM binding z-score [6]: 3.24
- PBM binding z-score [7]: 1.79
- PBM binding z-score [8]: 3.25
- PBM binding z-score [9]: 1.03
- PBM binding z-score [10]: 2.7

Sequence: CGTCCAAGGTCCGCAGGTCAGTGAAAGCGACGTG
- PBM binding z-score [1]: -0.0411
- PBM binding z-score [2]: -0.153
- PBM binding z-score [3]: -0.475
- PBM binding z-score [4]: -0.0275
- PBM binding z-score [5]: -1.05
- PBM binding z-score [6]: 0.735
- PBM binding z-score [7]: -0.507
- PBM binding z-score [8]: 0.0239
- PBM binding z-score [9]: -0.651
- PBM binding z-score [10]: -0.568

Sequence: CTCGAAAGGTCGGTTGAGGTGAGAATACGGATAA
- PBM binding z-score [1]: 3.46
- PBM binding z-score [2]: 1.74
- PBM binding z-score [3]: -0.255
- PBM binding z-score [4]: 1.42
- PBM binding z-score [5]: 0.119
- PBM binding z-score [6]: 2.77
- PBM binding z-score [7]: 0.632
- PBM binding z-score [8]: 1.34
- PBM binding z-score [9]: 0.543
- PBM binding z-score [10]: 0.887

Sequence: TCATATAGGTAAACAGGTGAGAGTCCGTAAGTTA
- PBM binding z-score [1]: 0.963
- PBM binding z-score [2]: 0.822
- PBM binding z-score [3]: 0.145
- PBM binding z-score [4]: 0.682
- PBM binding z-score [5]: 0.166
- PBM binding z-score [6]: 2.04
- PBM binding z-score [7]: 2.39
- PBM binding z-score [8]: 3.16
- PBM binding z-score [9]: 3.77
- PBM binding z-score [10]: 3.41

Sequence: CCGAGTAGATTATGGGGCATTCAGGCAACGGTGA
- PBM binding z-score [1]: 0.0957
- PBM binding z-score [2]: -0.0855
- PBM binding z-score [3]: -0.262
- PBM binding z-score [4]: 0.275
- PBM binding z-score [5]: -0.645
- PBM binding z-score [6]: 0.18
- PBM binding z-score [7]: 0.487
- PBM binding z-score [8]: 0.839
- PBM binding z-score [9]: 0.0845
- PBM binding z-score [10]: 0.412

Sequence: TCATATAGGTAAAGGTGAAAGGCGAACGATATGA
- PBM binding z-score [1]: 0.813
- PBM binding z-score [2]: 1.12
- PBM binding z-score [3]: -0.0796
- PBM binding z-score [4]: 1.17
- PBM binding z-score [5]: 0.0383
- PBM binding z-score [6]: 3.4
- PBM binding z-score [7]: 4.29
- PBM binding z-score [8]: 4.99
- PBM binding z-score [9]: 4.35
- PBM binding z-score [10]: 4.93

Sequence: CCAGACAGCTGAAAGGTAACTCAGTCTGGTACGC
- PBM binding z-score [1]: -0.259
- PBM binding z-score [2]: -0.27
- PBM binding z-score [3]: -0.368
- PBM binding z-score [4]: -0.00199
- PBM binding z-score [5]: -0.748
- PBM binding z-score [6]: 0.193
- PBM binding z-score [7]: 0.377
- PBM binding z-score [8]: -0.223
- PBM binding z-score [9]: -0.581
- PBM binding z-score [10]: -0.401

Sequence: CCTCGGAGGACGACAGGAGGTCAGAGCTGCCAGA
- PBM binding z-score [1]: 0.759
- PBM binding z-score [2]: 1.38
- PBM binding z-score [3]: 0.305
- PBM binding z-score [4]: 1.13
- PBM binding z-score [5]: -0.711
- PBM binding z-score [6]: 1.8
- PBM binding z-score [7]: 0.288
- PBM binding z-score [8]: 0.213
- PBM binding z-score [9]: -0.596
- PBM binding z-score [10]: -0.215

Sequence: GCTAGTTGGTCAGTAAAAGGTCACAGACCGGTCG
- PBM binding z-score [1]: 3.72
- PBM binding z-score [2]: 4.57
- PBM binding z-score [3]: 4.2
- PBM binding z-score [4]: 4.1
- PBM binding z-score [5]: 0.607
- PBM binding z-score [6]: 5.07
- PBM binding z-score [7]: 3.41
- PBM binding z-score [8]: 4.95
- PBM binding z-score [9]: 2.71
- PBM binding z-score [10]: 4.5

Sequence: GATAGAGGGTCAGCTAGAGGCCAGAGTATGGAAA
- PBM binding z-score [1]: 3.79
- PBM binding z-score [2]: 2.41
- PBM binding z-score [3]: -0.113
- PBM binding z-score [4]: 2.02
- PBM binding z-score [5]: -0.604
- PBM binding z-score [6]: 3.92
- PBM binding z-score [7]: 2.36
- PBM binding z-score [8]: 2.57
- PBM binding z-score [9]: 0.476
- PBM binding z-score [10]: 1.54

Sequence: CCGACTGGGGGAGAAAGGTTACCATACCATCCGG
- PBM binding z-score [1]: 1.31
- PBM binding z-score [2]: 1.61
- PBM binding z-score [3]: 0.182
- PBM binding z-score [4]: 2.9
- PBM binding z-score [5]: 4.09
- PBM binding z-score [6]: 3.66
- PBM binding z-score [7]: 3.97
- PBM binding z-score [8]: 6.01
- PBM binding z-score [9]: 4.46
- PBM binding z-score [10]: 6.42

Sequence: ATACCAAGGTGGTCGTGAGGTCGTTGATACTAAC
- PBM binding z-score [1]: 1.49
- PBM binding z-score [2]: 0.821
- PBM binding z-score [3]: 0.382
- PBM binding z-score [4]: 1.05
- PBM binding z-score [5]: -0.378
- PBM binding z-score [6]: 1.21
- PBM binding z-score [7]: 0.268
- PBM binding z-score [8]: 0.0614
- PBM binding z-score [9]: -0.274
- PBM binding z-score [10]: -0.258

Sequence: AGTCAAAGTTCAGGACGAGGTAACGTAAAGCACG
- PBM binding z-score [1]: 3.82
- PBM binding z-score [2]: 3.74
- PBM binding z-score [3]: 0.999
- PBM binding z-score [4]: 1.93
- PBM binding z-score [5]: 0.286
- PBM binding z-score [6]: 3.46
- PBM binding z-score [7]: 4.47
- PBM binding z-score [8]: 4.95
- PBM binding z-score [9]: 2.17
- PBM binding z-score [10]: 3.94

Sequence: CAAACTAGGTCACGAAAGGTCAATGTCGAATGAC
- PBM binding z-score [1]: 7.08
- PBM binding z-score [2]: 7.86
- PBM binding z-score [3]: 6.57
- PBM binding z-score [4]: 7.03
- PBM binding z-score [5]: 1.87
- PBM binding z-score [6]: 6.73
- PBM binding z-score [7]: 10.3
- PBM binding z-score [8]: 8.29
- PBM binding z-score [9]: 6.83
- PBM binding z-score [10]: 8.33

Sequence: TATACAGGGTCATAGGCCAGAGTACGAATGTCGA
- PBM binding z-score [1]: 6.89
- PBM binding z-score [2]: 6
- PBM binding z-score [3]: 1.98
- PBM binding z-score [4]: 4.45
- PBM binding z-score [5]: 1.7
- PBM binding z-score [6]: 5.81
- PBM binding z-score [7]: 7.21
- PBM binding z-score [8]: 6.45
- PBM binding z-score [9]: 3.76
- PBM binding z-score [10]: 5.8

Sequence: CCTGCTAGGTCATGGTCAGCTCATCTACAGTATG
- PBM binding z-score [1]: 3.3
- PBM binding z-score [2]: 2.63
- PBM binding z-score [3]: 0.179
- PBM binding z-score [4]: 1.95
- PBM binding z-score [5]: 0.157
- PBM binding z-score [6]: 3.42
- PBM binding z-score [7]: 2.25
- PBM binding z-score [8]: 2.85
- PBM binding z-score [9]: 0.448
- PBM binding z-score [10]: 1.72

Sequence: TCTTGAAGATCAATAGAGGTTAAGAAAGTGCGCT
- PBM binding z-score [1]: 1.21
- PBM binding z-score [2]: 3.88
- PBM binding z-score [3]: 0.18
- PBM binding z-score [4]: 1.99
- PBM binding z-score [5]: -0.548
- PBM binding z-score [6]: 1.79
- PBM binding z-score [7]: -0.0471
- PBM binding z-score [8]: 1.56
- PBM binding z-score [9]: 2.76
- PBM binding z-score [10]: 2.46

Sequence: CGAACTGGGTCAGAACAGGACAGTGAAGGATGAT
- PBM binding z-score [1]: 0.455
- PBM binding z-score [2]: 0.381
- PBM binding z-score [3]: -0.423
- PBM binding z-score [4]: 0.0427
- PBM binding z-score [5]: -0.721
- PBM binding z-score [6]: 2.66
- PBM binding z-score [7]: 4.95
- PBM binding z-score [8]: 3.9
- PBM binding z-score [9]: 1.63
- PBM binding z-score [10]: 3.42

Sequence: TCTGCTAGGTCAACGATTGTCAGCTAATCTGCTA
- PBM binding z-score [1]: 2.81
- PBM binding z-score [2]: 1.94
- PBM binding z-score [3]: -0.0951
- PBM binding z-score [4]: 1.4
- PBM binding z-score [5]: -0.279
- PBM binding z-score [6]: 2.93
- PBM binding z-score [7]: 2.43
- PBM binding z-score [8]: 2.93
- PBM binding z-score [9]: 1.9
- PBM binding z-score [10]: 2.36
